Laboratory results from PubChem BioAssay (Tox21).
Results filed as inconclusive are left out. Where a call stands in place of a potency, no number is given. Calls of active or inactive are those of the source. Calls come from the whole dose curve; as a rule, active = well fitted cell-killing curve with a large enough effect in the repeat runs; inconclusive = weak or mixed curves, or effect the other way; inactive = no such curve, though single readings can be large or run the other way.

Experiment: qHTS assay for identifying genotoxic compounds that show differential cytotoxicity against isogenic chicken DT40 cell lines with known DNA damage response pathways - Rev3 mutant cell line (AID 743014); note: nearly all actives have a fitted effect of over 55% in size
Conditions: chicken DT40 Rev3-/- viability, CellTiter-Glo, 40 h; series mostly up to 68.4 µM
Source text: National Center for Advancing Translational Sciences [NCATS]
NIH Chemical Genomics Center [NCGC]
U.S. Environmental Protection Agency [EPA]
National Institutes of Environmental Health Sciences [NIEHS]
National Toxicology Program [NTP]
U.S. Food and Drug Administration [FDA]
DNA repair pathways play a critical role in cellular homeostasis by repairing DNA damage induced by endogenous processes and xenobiotics. Isogenic chicken DT40 cell lines deficient in different DNA repair pathways can be used to identify genotoxic compounds and aid in characterizing the nature of the DNA damage induced. Two DNA repair-deficient cell lines with disrupted genes, Rad54/Ku70 or Rev3, were used to screen the Tox21 10K compound library. Possible genotoxicity was based on the presence of a significant increase in cytotoxicity in one or more of the DNA repair-deficient cell lines compared to that observed in the parental DNA repair-proficient cell line. CellTiter Glo viability assay (Promega, Madison, WI) was used to measure cell viability in these cells after compound treatment. This assay includes the data from the Rev3 mutant cell line.
Tox21 Assay Protocol Summary:
300 DT40 mutant cells in 5 uL/well were dispensed into white, solid-bottom 1536-well plates using a Multidrop Combi (ThermoFisher Scientific, Waltham, MA) dispenser. After the assay plates were incubated at 37 C/5% CO2 for approximately 0.5 hour, 23 nL of compounds dissolved in DMSO, positive controls or DMSO only was transferred into the assay plate by a pintool work station (Kalypsys, San Diego, CA). The assay plates were incubated at 37 C/5% CO2 for 40 hours. After 5 uL per well of CellTiter-Glo reagent was added into each well of the assay plates, the plates were incubated for 30 min at room temperature and the luminescence intensity of the plates was measured using a ViewLux (PerkinElmer, Shelton, CT) plate reader.
Potency is the fitted concentration of half-maximal effect.

Compound | Potency
Cc1ccc(S(=O)(=O)NC(=O)NC2CCCCC2)cc1 | inactive
O=C(O)CCC(=O)c1ccc(-c2ccccc2)cc1 | inactive
CCCCCCC(CO)CCCC (stereo not given) | inactive
CC(C)(C(=O)c1cccnc1)c1cccnc1 | inactive
Cc1c[nH]c2ccccc12 | inactive
CC1C(C)(C)C2=C(C(=O)CCC2)C1(C)C (stereo not given) | inactive
CCCCCCCCCCCCCOC(=O)CCSCCC(=O)OCCCCCCCCCCCCC | inactive
N[C@@H](Cc1cc(I)c(O)c(I)c1)C(=O)O | inactive
CCCCCCCC(=O)OCCCCCC | inactive
CCCCC[C@H](O)/C=C/[C@H]1[C@H](O)CC(=O)[C@@H]1C/C=C\CCCC(=O)O | inactive
Nc1ccn([C@H]2CS[C@@H](CO)O2)c(=O)n1 | inactive
CCCCCC | inactive
CCOC(=O)c1ccc(NC(=O)CN2CCCCC2)cc1 | 10.6 µM (active)
CN(C)CC/C=C1\c2ccccc2Sc2ccc(Cl)cc21 | 16.8 µM (active)
CC(=O)OCC(=O)[C@@]1(OC(C)=O)[C@@H](C)C[C@H]2[C@@H]3C[C@H](F)C4=CC(=O)C=C[C@]4(C)[C@@]3(F)[C@@H](O)C[C@@]21C | 11.9 µM (active)
Nc1nc(-c2ccc([N+](=O)[O-])cc2)cs1 | inactive
COc1ccc(C(=O)NCc2ccc(OCCN(C)C)cc2)cc1OC | inactive
COc1cc(NS(=O)(=O)c2ccc(N)cc2)nc(C)n1 | inactive
CC(C)(C)S | inactive
COc1ccc(C2C(=O)c3ccccc3C2=O)cc1 | inactive

Compound | Potency
COC(=O)C1=C(C)NC(C)=C(C(=O)OC(C)(C)CN(C)CCC(c2ccccc2)c2ccccc2)C1c1cccc([N+](=O)[O-])c1 (stereo not given) | 6.68 µM (active)
CNC1CCCN(c2c(F)cc3c(=O)c(C(=O)O)cn(C4CC4)c3c2OC)C1 (stereo not given) | inactive
O=C(NC(Cc1cc(=O)[nH]c2ccccc12)C(=O)O)c1ccc(Cl)cc1 (stereo not given) | inactive
CCCCCCCCCCCCCCCCCC(=O)OCC(CC)CCCC (stereo not given) | inactive
CC(C)C(O)C(C)(C)CO (stereo not given) | inactive
Cc1ccc(N(CCO)CCO)cc1 | inactive
Nc1cccc2c(N)cccc12 | 47.2 µM (active)
CC(=O)OCC1=C(C(=O)O)N2C(=O)[C@@H](NC(=O)CSc3ccncc3)[C@H]2SC1 | inactive
CC(=O)OCCC1CCCCC1 | inactive
COC(C)(C)OC | inactive
O=C(C(=O)c1ccco1)c1ccco1 | inactive
CC(C)CC(O)CC(C)C | inactive
CCCCC(CC)COS(=O)(=O)O (stereo not given) | inactive
SCCc1cnccn1 | inactive
O=C(Nc1ccc(C(=O)O)c(O)c1)c1ccccc1 | inactive
[Cl][Nd]([Cl])[Cl] | inactive
CC(=O)N[C@@H](Cc1ccc(O)cc1)C(=O)O | inactive
CC(C)COC(=O)c1ccc(O)cc1 | inactive
O=C(O)CCS | inactive
Cc1ccc(NC(=O)N(C)C)cc1NC(=O)N(C)C | inactive
